Experiment [1] can be described thus: optical density shifts of acrAB sulA E. coli – strain DRC41, OD650, 48 h, E. coli filamentation inducer project, primary screen (AID 1152).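 Note: E. coli MC1000 strain DRC41 lacking acrAB efflux pump and sulA.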 The note with it: higher = more signal, called active from +8 up or from −8 down.
Experiment [2] in a line: probe aLefty1 binding on compound microarray – biochemical, small-molecule microarray, 635/667 nm fluorescence, primary screen (AID 1153).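 Note: score merges spot fluorescence with signal-to-noise ratio from the scanned slide images.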 The following applies: higher = more signal.
The nature of experiment [3]: plasmodial surface anion channel blockers, osmotic lysis – cell-based, P. falciparum Indochina, OD700, 1 h, primary screen (AID 1154). The note with it: P. falciparum Indochina infected RBC osmotic lysis, higher = more signal, called active from +8 up or from −8 down.
The nature of experiment [4]: plasmodial surface anion channel blockers, osmotic lysis – cell-based, P. falciparum Indochina, OD700, 2 h, primary screen (AID 1155).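 Note: lysis reports solute entry through the parasite surface anion channel PSAC.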 The note with it: P. falciparum Indochina infected erythrocytes, higher = more signal, called active from +8 up or from −8 down.
Experiment [5] is described as follows: changes in parasitized red cell lysis, either direction – P. falciparum Indochina, OD700, 3 h, PSAC antagonist project, primary screen (AID 1156). The following applies: P. falciparum-infected erythrocytes, osmotic lysis, higher = more signal, called active from +8 up or from −8 down.
A short description of experiment [6]: plasmodial surface anion channel blockers, osmotic lysis – cell-based, P. falciparum Indochina, OD700, 18 h, primary screen (AID 1157). The note with it: P. falciparum Indochina infected erythrocytes, osmotic lysis OD700, 18 h; higher = more signal, called active from +8 up or from −8 down.
Experiment [7] in a line: S6 kinase pathway phospho-S6 level changes – cell-based, A549, cytoblot, luminescence, serum-stimulated, primary screen (AID 1158).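 Note: serum-stimulated A549 lung adenocarcinoma cells; signal is phosphorylated S6 detected by cytoblot immunostaining with HRP secondary.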 The note with it: 5 h, higher = more signal.
Experiment [8] deals with NADPH oxidase 2 (Homo sapiens) (UniProt P04839). Description: compounds shifting NOX2 Amplex Red fluorescence – cell-based, HEK293-NOX2, PMA-stimulated, NOX inhibitor project, primary screen (AID 1159). Note: test concentration not given here. The note with it: 45 min, higher = more signal, called active from +8 up or from −8 down.
Chain of NADPH oxidase 2 (Homo sapiens) (P04839 whole entry, looked up): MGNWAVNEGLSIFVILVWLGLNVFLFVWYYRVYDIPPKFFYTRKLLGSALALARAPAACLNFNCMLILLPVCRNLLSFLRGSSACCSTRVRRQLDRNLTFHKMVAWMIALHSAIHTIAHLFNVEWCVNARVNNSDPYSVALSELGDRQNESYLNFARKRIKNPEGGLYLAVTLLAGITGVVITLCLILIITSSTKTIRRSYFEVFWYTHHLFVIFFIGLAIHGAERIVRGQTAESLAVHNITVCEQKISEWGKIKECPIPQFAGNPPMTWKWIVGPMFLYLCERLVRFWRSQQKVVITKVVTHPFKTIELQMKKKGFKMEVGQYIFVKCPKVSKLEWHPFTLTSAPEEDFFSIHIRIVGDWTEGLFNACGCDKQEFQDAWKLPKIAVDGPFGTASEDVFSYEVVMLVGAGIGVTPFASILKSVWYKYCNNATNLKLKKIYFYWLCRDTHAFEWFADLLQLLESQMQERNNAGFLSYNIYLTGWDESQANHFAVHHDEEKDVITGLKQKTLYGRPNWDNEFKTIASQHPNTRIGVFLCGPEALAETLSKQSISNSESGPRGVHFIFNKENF
The target of experiment [9] is NADPH oxidase 4 (Homo sapiens) (UniProt Q9NPH5). The experiment can be described thus: compounds shifting NOX4 Amplex Red fluorescence – cell-based, HEK293-NOX4, tetracycline-induced, NOX inhibitor project, primary screen (AID 1160). The following applies: HEK293-NOX4, Amplex Red H2O2 fluorescence, 45 min; higher = more signal, called active from +8 up or from −8 down.
Chain of NADPH oxidase 4 (Homo sapiens) (Q9NPH5 whole entry, looked up): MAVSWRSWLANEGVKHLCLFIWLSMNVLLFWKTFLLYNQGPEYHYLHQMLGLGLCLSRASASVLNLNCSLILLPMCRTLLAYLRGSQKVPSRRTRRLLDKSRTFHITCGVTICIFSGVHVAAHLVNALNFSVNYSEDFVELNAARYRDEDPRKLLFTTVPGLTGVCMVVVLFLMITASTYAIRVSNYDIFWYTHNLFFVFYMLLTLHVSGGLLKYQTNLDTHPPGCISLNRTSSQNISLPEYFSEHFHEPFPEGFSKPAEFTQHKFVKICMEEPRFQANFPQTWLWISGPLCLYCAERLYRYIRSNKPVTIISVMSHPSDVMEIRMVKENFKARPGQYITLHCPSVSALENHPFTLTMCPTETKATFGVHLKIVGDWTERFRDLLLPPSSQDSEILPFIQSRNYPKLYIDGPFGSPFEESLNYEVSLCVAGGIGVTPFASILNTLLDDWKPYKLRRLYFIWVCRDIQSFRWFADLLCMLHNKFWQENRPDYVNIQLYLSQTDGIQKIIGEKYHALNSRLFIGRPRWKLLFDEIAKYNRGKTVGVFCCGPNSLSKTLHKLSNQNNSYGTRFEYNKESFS

For experiment [10], the target named is NADPH oxidase 5 (Homo sapiens) (UniProt Q96PH1). The experiment can be described thus: compounds shifting NOX5 Amplex Red fluorescence – cell-based, HEK293-NOX5, NOX inhibitor project, primary screen (AID 1161). The following applies: HEK293-NOX5, ionomycin, 45 min, higher = more signal.
Chain of NADPH oxidase 5 (Homo sapiens) (Q96PH1 whole entry, looked up): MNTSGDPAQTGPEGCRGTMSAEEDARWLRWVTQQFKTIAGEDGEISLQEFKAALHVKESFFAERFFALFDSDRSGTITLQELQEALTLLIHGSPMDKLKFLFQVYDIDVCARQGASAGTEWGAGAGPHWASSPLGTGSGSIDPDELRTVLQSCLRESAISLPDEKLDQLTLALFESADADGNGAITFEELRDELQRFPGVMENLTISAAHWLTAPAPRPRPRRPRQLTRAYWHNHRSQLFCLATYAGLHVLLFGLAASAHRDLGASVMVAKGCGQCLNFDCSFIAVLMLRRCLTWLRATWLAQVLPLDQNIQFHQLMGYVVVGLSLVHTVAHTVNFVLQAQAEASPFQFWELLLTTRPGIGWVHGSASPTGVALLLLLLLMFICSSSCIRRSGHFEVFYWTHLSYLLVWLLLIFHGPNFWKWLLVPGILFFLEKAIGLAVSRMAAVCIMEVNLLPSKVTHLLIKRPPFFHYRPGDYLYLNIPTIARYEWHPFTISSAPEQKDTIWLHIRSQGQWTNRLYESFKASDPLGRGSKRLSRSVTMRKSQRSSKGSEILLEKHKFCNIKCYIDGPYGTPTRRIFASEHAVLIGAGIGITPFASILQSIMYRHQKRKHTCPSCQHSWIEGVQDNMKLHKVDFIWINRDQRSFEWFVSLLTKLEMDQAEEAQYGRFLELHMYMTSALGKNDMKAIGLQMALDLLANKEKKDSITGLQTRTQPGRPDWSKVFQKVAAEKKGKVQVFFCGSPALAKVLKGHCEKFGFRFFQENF

Activity calls are given as the source filed them.

With `O=C(N1CCCCC1)[C@]1(CCS(=O)(=O)c2ccccc2)N=C(c2ccc(OCCCO)cc2)O[C@@H]1c1ccccc1`, the z-score in experiment [1] is -0.725 (inactive); in [3], 27.2 (active); in experiment [4], 19.5 (active); in experiment [5], 2.02 (inactive); in [6], -0.192 (inactive); in experiment [7], 1.54. The z-score in [8] was -2.96 (inactive); in experiment [9] it was -1.7 (inactive); in experiment [10] it was -1.94. Besides, the composite z-score in experiment [2] came out at 1.17.

In the case of `COCCCNC(=O)[C@@]1(Cc2ccccc2I)c2ccccc2C(=O)N(Cc2ccccc2)[C@H]1c1ccc(CO)cc1`, the z-score in experiment [1] is 0.263 (inactive); in experiment [3] it was 11.1 (active); in experiment [4], 2.37 (inactive); in [5], 1.85 (inactive); in experiment [6] it was 1.43 (inactive); in [7], -0.231. Also, the results for the z-score in experiment [8], in experiment [9] and in experiment [10] were 0.0296 (inactive), 0.779 (inactive) and 0.242, respectively. The compound also gave a composite z-score in experiment [2] of 0.243.

`[N-]=[N+]=NCc1ccccc1C[C@]1(C(N)=O)N=C(c2ccc(OCCCO)cc2)O[C@H]1c1ccccc1N=[N+]=[N-]`: the z-score in experiment [1] was 0.125 (inactive); in experiment [3], 34.1 (active); in [4], 32.7 (active); in experiment [5], 2.52 (inactive); in experiment [6], 3.39 (inactive); in [7], -0.59. For the same compound, the figures for the z-score in [8], in [9] and in experiment [10] were -3.15 (inactive), -0.457 (inactive) and -2.02, respectively. This compound also yielded a composite z-score in experiment [2] of 0.588.

`Cc1ccc(S[C@]2(C(=O)NCCCN(C)C)CC(=O)N(C(C)C)[C@@H]2c2ccc(CO)cc2I)cc1`: the z-score in experiment [1] is 0.997 (inactive); in experiment [3], 6.19 (inactive); in experiment [4], -0.185 (inactive); in experiment [5], 1.38 (inactive); in experiment [6] it was 0.277 (inactive); in [7] it was -0.265. Besides, the z-score is 0.347 (inactive) in experiment [8], -0.675 (inactive) in experiment [9] and 2.17 in [10]. The composite z-score in experiment [2] was determined as 0.264.

Regarding `NC(=O)NCC#Cc1ccc2c(c1)[C@]1(C(=O)N2)[C@H](c2ccccc2OCCO)N2[C@H](c3ccccc3)[C@H](c3ccccc3)OC(=O)[C@H]2[C@@H]1C(=O)N1CCCCCCC1`, the z-score in experiment [1] is 1.01 (inactive); in experiment [3], 1.71 (inactive); in experiment [4] it was 0.786 (inactive); in experiment [5], 1.19 (inactive); in [6], 0.443 (inactive); in experiment [7], -0.281. Besides, the z-score in [8] was 1.87 (inactive); in experiment [9], 0.893 (inactive); in experiment [10], 0.768. In experiment [2], this compound displayed a composite z-score of 2.71.

Regarding `CN1C(=O)C2C=CC(C(O)C(C)(C)C)N(Nc3ccccc3)C2C1=O` (stereo not given), the z-score was -1.06 (inactive) in experiment [1]; 0.931 (inactive) in experiment [3]; 1.05 (inactive) in experiment [4]; 0.156 (inactive) in [5]; 1.12 (inactive) in experiment [6]; -1.04 in experiment [7]. In addition, the z-score in experiment [8] is -1.09 (inactive); in experiment [9] it was -3.48 (inactive); in experiment [10] it was -1.54. Also, in experiment [2], the composite z-score was -0.0838.

`O=C1C2C=CC(C(O)c3ccc(Br)cc3)N(n3cnnc3)C2C(=O)N1Cc1ccccc1` (stereo not given): the z-score in experiment [1] is -2.21 (inactive); in [3], 0.922 (inactive); in experiment [4], 1.16 (inactive); in [5], 0.107 (inactive); in experiment [6], 0.756 (inactive); in experiment [7] it was -0.738. Besides, the z-score in experiment [8] is 0.101 (inactive); in experiment [9] it was 2.59 (inactive); in experiment [10], 0.964. Moreover, the composite z-score in experiment [2] amounted to 0.152.

For the compound `Cc1ccc(S(=O)(=O)N2CC(C(=O)O)=CCC2c2ccccc2)cc1` (stereo not given), the z-score in experiment [1] was -1.24 (inactive); in experiment [3], 1.17 (inactive); in [4], 1.1 (inactive); in experiment [5], 1.13 (inactive); in [6] it was 0.879 (inactive); in experiment [7], -0.55. Moreover, the z-score in experiment [8] is -0.363 (inactive); in experiment [9], -1.02 (inactive); in [10] it was -1.02. In experiment [2], this compound had a composite z-score of 0.0717.

With `C=CC[C@@]1(C(N)=O)N=C(c2ccc(OCCCO)cc2)O[C@@H]1c1ccccc1N=[N+]=[N-]`, the z-score in [1] was 1.3 (inactive); in experiment [3] it was 32.8 (active); in [4], 32.6 (active); in [5] it was 4.04 (inactive); in [6] it was 3.37 (inactive); in experiment [7] it was 0.305. Further, the z-score in experiment [8] is 0.039 (inactive); in experiment [9], -0.164 (inactive); in experiment [10] it was -1.76. This compound also gave a composite z-score in experiment [2] of 0.355.

Turning to `CCOC(=O)C1=C[C@@H](C(C)(C)C)N(S(=O)(=O)c2ccc(C)cc2)[C@H]1c1ccc(Cl)c(Cl)c1`, the z-score in experiment [1] was -1.27 (inactive); in experiment [3], 1.92 (inactive); in experiment [4], 1.15 (inactive); in experiment [5], -0.335 (inactive); in experiment [6], 0.659 (inactive); in experiment [7] it was -0.359. The z-score was -0.739 (inactive) in experiment [8], 0.0493 (inactive) in [9] and 0.263 in experiment [10]. The same compound displayed a composite z-score in experiment [2] of 0.157.
